The supplement of paper PMC6522484
± gives the standard deviation of the averaged measurements.

What was measured:
DLD1 [1] = test: cell viability (CellTiter-Glo) relative to plate median (fraction of plate median); higher = more viable cells; settings: 5 µM; treatment time 24 h; reporter: 7TFP
Method in brief: (§1)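 Normalisation used webcellHTS2 in additive mode without log transformation, scaling each well's luminescence to the plate median. The luminescence was firefly luciferase or CellTiterGlo, read on a Tecan F500 from parallel plates of colorectal cancer cells stably transduced with lentiviral TCF/Wnt firefly luciferase reporters. Those cells had been given library compounds at a final 5 µM for 24 h, and two independent replicates were averaged.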

HCT116 = test: as above; settings: 5 µM; treatment time 24 h; reporter: TCF4/Wnt
Method in brief: as §1

SW480 [2] = test: as above; settings: 5 µM; treatment time 24 h; reporter: 7TFP
Method in brief: as §1

DLD1 [3] = test: TCF/Wnt firefly luciferase reporter signal relative to plate median (fraction of plate median); higher = higher Wnt reporter signal; settings: 5 µM; treatment time 24 h; reporter: 7TFP
Method in brief: as §1

SW480 [4] = test: as above; settings: 5 µM; treatment time 24 h; reporter: 7TFP
Method in brief: as §1

SMILES: COc1cc2c(cc1-c1cc3cc4ccoc4cc3oc1=O)OCO2
- cell viability (DLD1 [1]): 0.964 ± 0.03
- cell viability (HCT116): 0.949 ± 0.054
- cell viability (SW480 [2]): 0.93 ± 0.059
- TCF/Wnt firefly luciferase reporter signal (DLD1 [3]): 0.973 ± 0.017
- TCF/Wnt firefly luciferase reporter signal (SW480 [4]): 0.9445 ± 0.0021

SMILES: CNc1ccc(C(=O)CC(O)CCC(C)C2OC(=O)CC(O)CC(=O)CC(O)CC(O)CC(O)CC(O)CC3(O)CC(O)C(C(=O)OC)C(CC(O[C@@H]4O[C@H](C)[C@@H](O)[C@H](N)[C@@H]4O)/C=C/C=C/C=C/C=C/C=C/C=C/C=C/C2C)O3)cc1.COC(=O)C1C(O)CC2(O)CC(O)CC(O)CC(O)CC(O)CC(=O)CC(O)CC(=O)OC(C(C)CCC(O)CC(=O)c3ccc(N)cc3)C(C)/C=C/C=C/C=C/C=C/C=C/C=C/C=C/C(O[C@@H]3O[C@H](C)[C@@H](O)[C@H](N)[C@@H]3O)CC1O2 (stereo not given in full)
- cell viability (DLD1 [1]): 0.932 ± 0.096
- cell viability (HCT116): 0.959 ± 0.011
- cell viability (SW480 [2]): 0.962 ± 0.0085
- TCF/Wnt firefly luciferase reporter signal (DLD1 [3]): 0.85 ± 0.088
- TCF/Wnt firefly luciferase reporter signal (SW480 [4]): 0.908 ± 0.023

SMILES: C[C@]12CC[C@H](Cl)C[C@@H]1CC[C@@H]1[C@@H]2CC[C@]2(C)C(=O)CC[C@@H]12 [3beta-CHLOROANDROSTANONE]
- cell viability (DLD1 [1]): 1.08 ± 0.05
- cell viability (HCT116): 0.981 ± 0.041
- cell viability (SW480 [2]): 1.06 ± 0.071
- TCF/Wnt firefly luciferase reporter signal (DLD1 [3]): 1.07 ± 0.13
- TCF/Wnt firefly luciferase reporter signal (SW480 [4]): 1.115 ± 0.0071

SMILES: C/C=C(/C)C(=O)O[C@H]1CC[C@@]2(C)[C@@H]3CC[C@H]4[C@]5(O)C[C@H](O)[C@@]6(O)[C@@H](CN7C[C@@H](C)CC[C@H]7[C@@]6(C)O)[C@]5(O)C[C@@]42O[C@]13O
- cell viability (DLD1 [1]): 0.994 ± 0.037
- cell viability (HCT116): 0.995 ± 0.021
- cell viability (SW480 [2]): 0.946 ± 0.017
- TCF/Wnt firefly luciferase reporter signal (DLD1 [3]): 0.952 ± 0.036
- TCF/Wnt firefly luciferase reporter signal (SW480 [4]): 0.9235 ± 0.0078

SMILES: COc1ccc([C@H]2Oc3c(I)c(OC)cc(OC)c3C[C@@H]2O)cc1OC
- cell viability (DLD1 [1]): 0.912 ± 0.011
- cell viability (HCT116): 0.89 ± 0.0071
- cell viability (SW480 [2]): 1 ± 0.042
- TCF/Wnt firefly luciferase reporter signal (DLD1 [3]): 0.959 ± 0.2
- TCF/Wnt firefly luciferase reporter signal (SW480 [4]): 1.07 ± 0.23

SMILES: CCn1cc(C(=O)O)c(=O)c2cc3c(cc21)OCO3
- cell viability (DLD1 [1]): 0.96 ± 0.016
- cell viability (HCT116): 0.949 ± 0.031
- cell viability (SW480 [2]): 0.847 ± 0.27
- TCF/Wnt firefly luciferase reporter signal (DLD1 [3]): 0.893 ± 0.058
- TCF/Wnt firefly luciferase reporter signal (SW480 [4]): 1 ± 0.11

SMILES: CCCCCCCCCCCCOC(=O)[C@H]1OC(=O)[C@H](O)[C@H]1C(=O)OO [Cinatrin C1]
- cell viability (DLD1 [1]): 1.03 ± 0.11
- cell viability (HCT116): 1.02 ± 0.033
- cell viability (SW480 [2]): 0.995 ± 0.035
- TCF/Wnt firefly luciferase reporter signal (DLD1 [3]): 0.905 ± 0.054
- TCF/Wnt firefly luciferase reporter signal (SW480 [4]): 0.977 ± 0.033

SMILES: Cc1ccc(C[N+](C)(C)C)o1
- cell viability (DLD1 [1]): 1 ± 0.026
- cell viability (HCT116): 1.025 ± 0.0071
- cell viability (SW480 [2]): 1.02 ± 0.014
- TCF/Wnt firefly luciferase reporter signal (DLD1 [3]): 0.864 ± 0.012
- TCF/Wnt firefly luciferase reporter signal (SW480 [4]): 0.903 ± 0.027

SMILES: C=C[C@H]1CN2CC[C@H]1C[C@H]2[C@H](O)c1ccnc2ccccc12
- cell viability (DLD1 [1]): 1.03 ± 0.059
- cell viability (HCT116): 1.07 ± 0.042
- cell viability (SW480 [2]): 1.01 ± 0.023
- TCF/Wnt firefly luciferase reporter signal (DLD1 [3]): 0.862 ± 0.061
- TCF/Wnt firefly luciferase reporter signal (SW480 [4]): 0.981 ± 0.028

SMILES: CO[C@]12C[C@@H](COC(=O)c3cncc(Br)c3)CN(C)[C@@H]1Cc1cn(C)c3cccc2c13
- cell viability (DLD1 [1]): 0.999 ± 0.16
- cell viability (HCT116): 0.976 ± 0.033
- cell viability (SW480 [2]): 0.999 ± 0.03
- TCF/Wnt firefly luciferase reporter signal (DLD1 [3]): 0.968 ± 0.1
- TCF/Wnt firefly luciferase reporter signal (SW480 [4]): 1 ± 0.04

SMILES: COC(=O)[C@]1(C)CC[C@]2(C)CC[C@]3(C)C4=CC=C5C(=CC(=O)C(O)=C5C)[C@]4(C)CC[C@@]3(C)[C@@H]2C1
- cell viability (DLD1 [1]): 0.981 ± 0.0085
- cell viability (HCT116): 1.16 ± 0.05
- cell viability (SW480 [2]): 1.03 ± 0.014
- TCF/Wnt firefly luciferase reporter signal (DLD1 [3]): 1.11 ± 0.071
- TCF/Wnt firefly luciferase reporter signal (SW480 [4]): 1.03 ± 0.08

SMILES: Cc1cc2c(C(C)C)c(O)c(O)c(C=O)c2c(O)c1-c1c(C)cc2c(C(C)C)c(O)c(O)c(C=O)c2c1O
- cell viability (DLD1 [1]): 0.974 ± 0.037
- cell viability (HCT116): 0.969 ± 0.044
- cell viability (SW480 [2]): 0.976 ± 0.03
- TCF/Wnt firefly luciferase reporter signal (DLD1 [3]): 0.966 ± 0.048
- TCF/Wnt firefly luciferase reporter signal (SW480 [4]): 1.04 ± 0.11

SMILES: COc1cc2occc2c2oc(=O)ccc12
- cell viability (DLD1 [1]): 0.986 ± 0.076
- cell viability (HCT116): 0.941 ± 0.11
- cell viability (SW480 [2]): 0.95 ± 0.026
- TCF/Wnt firefly luciferase reporter signal (DLD1 [3]): 1.06 ± 0.17
- TCF/Wnt firefly luciferase reporter signal (SW480 [4]): 0.818 ± 0.11

SMILES: N#Cc1nn(-c2c(Cl)cc(C(F)(F)F)cc2Cl)c(N)c1[S+]([O-])C(F)(F)F (stereo not given)
- cell viability (DLD1 [1]): 1.02 ± 0.045
- cell viability (HCT116): 1.04 ± 0.028
- cell viability (SW480 [2]): 1.005 ± 0.0071
- TCF/Wnt firefly luciferase reporter signal (DLD1 [3]): 1.01 ± 0.05
- TCF/Wnt firefly luciferase reporter signal (SW480 [4]): 1.015 ± 0.0071

SMILES: CC[C@H]1CN2CC[C@H]1C[C@@H]2[C@@H](O)c1ccnc2ccc(OC)cc12
- cell viability (DLD1 [1]): 0.997 ± 0.0042
- cell viability (HCT116): 1.07 ± 0.05
- cell viability (SW480 [2]): 1.06 ± 0.064
- TCF/Wnt firefly luciferase reporter signal (DLD1 [3]): 1.08 ± 0.24
- TCF/Wnt firefly luciferase reporter signal (SW480 [4]): 1.06 ± 0.071

SMILES: CC(=O)O[C@H]1C[C@H](O[C@H]2[C@@H](O)C[C@H](O[C@H]3[C@@H](O)C[C@H](O[C@H]4CC[C@@]5(C)[C@H](CC[C@@H]6[C@@H]5C[C@@H](O)[C@]5(C)[C@@H](C7=CC(=O)OC7)CC[C@]65O)C4)O[C@@H]3C)O[C@@H]2C)O[C@H](C)[C@H]1O[C@@H]1O[C@H](CO)[C@@H](O)[C@H](O)[C@H]1O
- cell viability (DLD1 [1]): 0.65 ± 0.044
- cell viability (HCT116): 0.636 ± 0.0042
- cell viability (SW480 [2]): 0.851 ± 0.078
- TCF/Wnt firefly luciferase reporter signal (DLD1 [3]): 0.264 ± 0.13
- TCF/Wnt firefly luciferase reporter signal (SW480 [4]): 0.584 ± 0.057

SMILES: C/C=C/[C@H]1O[C@@](O)([C@@H](C)[C@H](O)[C@H](C)[C@H]2OC(=O)/C(OC)=C/C(C)=C/[C@@H](C)[C@@H](O)[C@@H](C)[C@@H](O)[C@H](C)C/C(C)=C/C=C/[C@@H]2OC)C[C@@H](O[C@H]2C[C@@H](O)[C@H](OC(N)=O)[C@@H](C)O2)[C@@H]1C [Concanamycin B]
- cell viability (DLD1 [1]): 0.935 ± 0.0085
- cell viability (HCT116): 0.941 ± 0.011
- cell viability (SW480 [2]): 1.05 ± 0.014
- TCF/Wnt firefly luciferase reporter signal (DLD1 [3]): 0.9065 ± 0.0064
- TCF/Wnt firefly luciferase reporter signal (SW480 [4]): 1.05 ± 0.042

SMILES: CN1[C@@H]2CC[C@H]1C[C@@H](OC(=O)C(CO)c1ccccc1)C2 (stereo not given in full)
- cell viability (DLD1 [1]): 0.911 ± 0.12
- cell viability (HCT116): 1.01 ± 0.033
- cell viability (SW480 [2]): 0.994 ± 0.08
- TCF/Wnt firefly luciferase reporter signal (DLD1 [3]): 0.938 ± 0.21
- TCF/Wnt firefly luciferase reporter signal (SW480 [4]): 0.938 ± 0.038
